Source: PubChem BioAssay (The Scripps Research Institute Molecular Screening Center)
TEAD-YAP inh: TEAD-YAP interaction inhibition; inhibition, % at 9.12 µM; 640,000 compounds, 1.4% hits; HEK-TIYL cells, TEAD-Gal4/YAP UAS-luciferase luminescence; AID 1259422; in the data active = inhibition above about 32%;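 also: 0% = median of test compound wells and 100% = reference inhibitor wells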
GPR151 ag: activators of human GPR151 | PathHunter beta-arrestin GPR151 cells, luminescence | activation, % at 11.2 µM | 650,000 compounds, 1% hits | AID 1508602; in the data active = activation above about 4.9%;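 also: 0% = median of compound wells and 100% = cells with positive control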
Target sequence (Q8TDV0 whole entry, looked up): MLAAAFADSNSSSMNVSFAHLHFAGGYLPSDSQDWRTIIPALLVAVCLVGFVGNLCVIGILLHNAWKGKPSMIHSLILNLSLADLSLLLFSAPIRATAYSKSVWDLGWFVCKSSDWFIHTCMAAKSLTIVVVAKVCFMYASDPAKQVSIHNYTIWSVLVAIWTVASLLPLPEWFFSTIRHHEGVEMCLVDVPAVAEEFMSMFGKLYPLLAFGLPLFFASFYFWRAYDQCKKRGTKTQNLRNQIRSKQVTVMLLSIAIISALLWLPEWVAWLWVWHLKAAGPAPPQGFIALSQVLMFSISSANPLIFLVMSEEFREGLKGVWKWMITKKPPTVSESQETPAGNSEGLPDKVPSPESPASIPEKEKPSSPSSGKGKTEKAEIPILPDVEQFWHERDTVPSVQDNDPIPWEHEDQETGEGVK
FBW7 activator: activators of human E3 ligase FBW7. normalized activity (activation), % at 26.1 µM. 650,000 compounds, 0.13% hits. AID 1259310. Q969H0. AlphaScreen FBW7–phospho-cyclin E peptide binding, activator screen; in the data active = normalized activity above about 1.9%;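 also: purified mutant Fbw7 with reduced substrate affinity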
MITF inh: blocks human microphthalmia-associated transcription factor. O75030. AlphaScreen MITF homodimerization, bead proximity signal. inhibition, % at 2.6 µM. 650,000 compounds, 0.91% hits. AID 1259374; in the data active = inhibition above about 50%;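 also: 0% = vehicle wells with protein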
Numbers without * were called inactive; . = not tested or not shown. An excerpt weighted towards active compounds, which were near 3.5% of everything screened.

SMILES	TEAD-YAP inh	GPR151 ag	FBW7 activator	MITF inh
COc1ccc2nc(CN3CCc4c(nc(C)[nH]c4=O)C3)ccc2c1	0	-1	0	-3
S=c1[nH]nc(NCc2ccco2)s1	-3	-1	0	1
COc1cc(OC)c(/C=C2/C(=O)Nc3ccccc32)c(OC)c1	53*	2	0	0
CCN(CC)S(=O)(=O)c1ccc(N=Cc2c(O)oc(=O)c3ccccc23)cc1	1	2	0	18
CCC(=O)Nc1ccc(C2=NNC(=NCCCOC)SC2)cc1	-1	-1	0	10
CCOC(=O)C1CCN(c2nc(-c3ccncc3)nc3cnccc23)CC1	33*	4	0	-4
CSc1ccc(CN2CCC(=O)N(CC3CCCCC3)CC2)cc1	-9	1	0	-13
O=C1C2C3CCC(O3)C2C(=O)N1c1ccc2nc3ccccc3cc2c1 (stereo unspecified)	80*	-4	0	-2
CC1CCC(C(=O)NC(C(=O)Nc2ccccn2)C(C)C)CC1 (stereo unspecified)	-3	1	0	-1
CC(C)CCN1CC[C@@H]2[C@H](CCCN2C(=O)c2cccc(Cn3cccn3)c2)C1	-22	-1	0	1
Nc1ccc2sc3ccccc3c(=O)c2c1	-54	-2	2.1*	-6
CC(C)N1CCc2c(sc(NC(=O)CCSc3ccccc3)c2C#N)C1	1	1	0	9
Cc1cc(C)c2cc3c(N)c(C(=O)Nc4nccs4)sc3nc2c1	-16	-1	5.4*	5
Cc1cc(C)nc(/N=C(\N)Nc2ccc(CC(=O)OC(C)C)cc2)n1	40*	1	0	-6
CC1=C(C(=O)OCc2ccc3c(c2)OCO3)C(c2ccc(Cl)cc2)NC(=O)N1 (stereo unspecified)	77*	0	0	11
COc1ccc(C2CC(c3cccs3)=NN2C(=O)c2ccco2)cc1OC (stereo unspecified)	.	-1	.	.
COc1ccc(CCNc2nc(Nc3ccc(N4CCOCC4)cc3)nc3c2ncn3-c2ccsc2)cc1	62*	1	0	17
O=c1c(O)c(-c2cc(O)c(O)c(O)c2)oc2cc(O)ccc12	2	3	0	78*
COc1ccc2oc(=O)c(C(=O)Nc3cccc(Cl)c3)cc2c1	-11	0	0	-2
CN1CCN(c2cccc(-c3ccnc(Nc4ccc(-n5ccnn5)cc4)n3)c2)CC1	68*	-1	0	9
CCc1ccc(NC(=O)CSc2nc3ccccc3c3nc(C)nn23)cc1	62*	0	0	10
COc1ccccc1NC(=O)Cn1cnc2sc(C(=O)Nc3ccc(C)c(F)c3)c(C)c2c1=O	-12	-1	1.9*	12
O=C(Cn1ncc2ccccc21)Nc1ccc(Br)cn1	38*	0	0	5
Cc1ccc(-c2nnc(N)s2)cc1	-8	-2	0	-14
Nc1cccc(-c2nc(Nc3ccc(N4CCOCC4)cc3)c3[nH]cnc3n2)c1	60*	-2	0	-12
SMILES	TEAD-YAP inh	GPR151 ag	FBW7 activator	MITF inh
O=C(c1ccc(Cn2nnc3ccccc3c2=O)cc1)N1CCc2ccccc2C1	2	0	0	-7
O=C(/C=C/Nc1ccccc1F)c1ccccc1	61*	-5	0	12
[O-][n+]1onc2cc(Cl)c(Cl)cc21	-40	2	0	3
CCOCCCN1C(=O)C2C(C(=O)Nc3ccc(Cl)cc3)C3C=CC2(O3)C1C(=O)NC1CCCC(C)C1C (stereo unspecified)	2	0	0	0
CC(C)(C)c1cc(C(=O)N/N=C/c2cc(Cl)ccc2O)n[nH]1	76*	0	-1	31
COc1ccc(CNc2ccnc3c(-c4ccccc4)cnn23)cc1	-18	-1	1.9*	2
CCSCCOC(=O)C1=C(C)NC2=C(C(=O)CC(c3ccc(Cl)cc3)C2)C1c1cccc(Cl)c1 (stereo unspecified)	6	-1	2	8
O=C(CNC(=O)c1cccs1)OCC(=O)c1ccc(Oc2ccc([N+](=O)[O-])cc2)cc1	-3	0	0	-7
Cc1ccc(-c2cnn3c(NCc4cccs4)ccnc23)cc1	-67	0	0	11
O=S(=O)(NCc1ccncc1)c1ccc(Cl)c(Cl)c1	36*	2	0	8
NC(=O)c1ccccc1Nc1cc(NC(=O)Cc2ccc3c(c2)OCO3)ncc1C(F)(F)F	100*	-1	1	18
COc1cccc(C(=O)N2CCN(Cc3cccc4ccccc34)CC2)c1	1	1	0	33
O=C(NCCOc1ccccc1)C1CCN(c2ccc(Nc3ccncn3)nn2)CC1	3	0	0	1
CCOc1ccc(N2C(=O)CC(N3CCCN(C)CC3)C2=O)cc1 (stereo unspecified)	-5	0	0	-5
COc1cc(Br)c(Nc2nc(-c3c(C)nc4sccn34)cs2)c(Br)c1	8	-1	0	-15
CCOc1ccccc1NS(=O)(=O)c1ccc(OC)cc1	47*	1	1	13
NC(=O)c1c(NC(=O)c2c(F)cccc2F)sc2c1CCN(Cc1ccccc1)C2	1	0	1	11
COc1cc(Nc2nc(Nc3ccccc3)nc3nc[nH]c23)cc(OC)c1OC	18	1	0	8
Cc1ccc(CNC(=O)CSc2nc3ccccc3c(=O)n2CC2CCC(C(=O)NCC3CCCO3)CC2)cc1 (stereo unspecified)	1	0	0	4
COc1cc(OC)cc(C(=O)NCc2ccc(C(C)(C)C)cc2)c1	43*	0	0	12
CCc1nn(CC(=O)N2CCCC2)c(=O)c2cccn12	5	1	0	3
c1cn(-c2ccc(Nc3ncc4ccc(-c5cn[nH]c5)cc4n3)cc2)cn1	96*	-1	0	24
CCOC(=O)c1cnc2ccc(OCC)cc2c1NCCCN(CC)CC	33*	0	1	-3
NC(=O)CSc1nc2sc3c(c2c(=O)n1-c1cccc2ccccc12)CCCC3	38*	0	0	2
Nn1c(SCC(=O)NC2CCCCCC2)nnc1C(F)(F)F	16	2	0	-6
SMILES	TEAD-YAP inh	GPR151 ag	FBW7 activator	MITF inh
CC(C)N(CCNc1cc(Nc2ccccc2)nc(N)n1)C(C)C	-8	0	0	-16
Nc1nc(Nc2ccc(Oc3ccccc3)cc2)cc(-c2ccccc2)n1	44*	4	0	8
COc1ccc(Cn2nnc(C(=O)NCCc3ccc(Cl)cc3)c2N)cc1	3	0	0	15
COC(=O)c1ccc(N2CCCCC2)c2c1C(=O)c1ccccc1C2=O	3	4	0	55*
CC(C)(C)OC(=O)Nc1ccc(SCC(=O)O)cc1	83*	1	0	-7
Cc1ccc(OCCCN2CCCC2)c([N+](=O)[O-])c1	0	0	0	38
CCN(CC)C(=O)c1ccc2nc(NC(=O)c3ccc([N+](=O)[O-])cc3)sc2c1	84*	0	0	12
COC(=O)C1=C(C)NC2=C(C(=O)c3ccccc32)C1c1cc(Cl)c(OC)c(OC)c1 (stereo unspecified)	61*	-1	0	14
CC(=O)N(C1=C(N(C)C)C(=O)c2ccccc2C1=O)c1ccc(F)c(F)c1	99*	-6	0	17
